# “And” between values parts separate entries of the source, which are not always exact repeats. Equal values may be shown once. Inconclusive results are not listed. The source made the active and inactive calls. Unless noted, calls come from the whole dose curve; as a rule, active = well fitted curve in the direction sought with a large enough effect; inconclusive = small, poorly fitted or top-dose-only effect, or another doubt; inactive = no such curve, though single readings can be large; an effect the other way counts as inactive or inconclusive.
# Tested on: not listed separately
# Assay: Cell Viability - LYMP2-020 (AID 986);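 note: plate controls were DMSO only for no effect and tetraoctylammonium bromide at 92 µM for full effect; nearly all actives have a fitted effect of over 55% in size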
# Details: series mostly up to 92.2 µM; activity change, negative = viability loss: at the top concentration
# In short: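 Human lymphoblastoid cells, 2500/well, were pre-incubated 5 hr at 37 C, then exposed to compounds for 24 hr at 37 C in complete medium. Intracellular ATP was read by CellTiter-Glo luminescence, and AC50 was derived by Hill fitting of concentration-response data.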
row,SMILES,"activity change, negative = viability loss"
1,O=C(O)CC(O)(CC(=O)O)C(=O)O,-10.7% (inactive)
2,CN(C)Cc1ccccc1,-4.36% (inactive)
3,CCCCCCCCCC(=O)O,5.65% (inactive)
4,COC(C)=O,1.53% (inactive)

# Tested on: not listed separately
# Assay: Cell Viability - LYMP2-022 (AID 987);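 note: 0% = DMSO alone and full effect = tetraoctylammonium bromide at 92 µM; nearly all actives have a fitted effect of over 55% in size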
# Details: LYMP2-022 lymphoblastoid cell viability; series mostly up to 92.2 µM; viability change, negative = cytotoxic: at the top concentration
# In short: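 Human lymphoblastoid cells, 2500/well, preincubated 5 hr at 37 C, then exposed to compounds over a concentration range for 24 hr at 37 C in complete medium. Viability read as intracellular ATP by CellTiter-Glo luminescence after 30 min at room temperature; AC50 from Hill fits.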
row,SMILES,"viability change, negative = cytotoxic"
1,O=C(O)CC(O)(CC(=O)O)C(=O)O,-30.3% (inactive)
2,CN(C)Cc1ccccc1,-10.4% (inactive)
3,CCCCCCCCCC(=O)O,-2.92% (inactive)
4,COC(C)=O,4.38% (inactive)

# Tested on: not listed separately
# Assay: Cell Viability - LYMP2-024 (AID 988);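 note: plate controls were DMSO only for no effect and 92 µM tetraoctylammonium bromide for full effect; nearly all actives have a fitted effect of over 60% in size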
# Details: LYMP2-024 lymphoblastoid cell viability; series mostly up to 92.2 µM; activity change, negative = cytotoxicity: at the top concentration
# In short: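 Human lymphoblastoid cells (2500/well) in complete medium were preincubated 5 hr at 37 C, then exposed to compounds for 24 hr at 37 C. Intracellular ATP was read by CellTiter-Glo luminescence; AC50 from Hill-equation fits of concentration-response data.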
row,SMILES,"activity change, negative = cytotoxicity"
1,C=Cc1ccccc1,-28.1% (inactive)
2,CN(C)Cc1ccccc1,3.06% (inactive)
3,CCCCCCCCCC(=O)O,-0.734% (inactive)
4,COC(C)=O,-16.1% (inactive)

# Tested on: not listed separately
# Assay: Cell Viability - LYMP2-026 (AID 989); note: % is set by controls: 0 for no effect and ±100 for the full control effect; nearly all actives have a fitted effect of over 50% in size
# Details: LYMP2-026 lymphoblastoid cell viability, qHTS; series mostly up to 92.2 µM; activity change, negative = cytotoxic: at the top concentration
# In short: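 Human lymphoblastoid cells (2500/well) in complete medium were preincubated 5 hr at 37 C, then exposed to compounds for 24 hr at 37 C. Cellular ATP was read by CellTiter-Glo luminescence; AC50 from Hill-equation fits of concentration-response data.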
row,SMILES,"activity change, negative = cytotoxic"
1,O=C(O)CC(O)(CC(=O)O)C(=O)O,-9.71% (inactive)
2,C=Cc1ccccc1,-9.37% (inactive)
3,CN(C)Cc1ccccc1,3.17% (inactive)
4,CCCCCCCCCC(=O)O,8.26% (inactive)
5,COC(C)=O,-1.41% (inactive)

# Target: Alpha-galactosidase A (Homo sapiens) (UniProt P06280)
# Assay: Counterscreen for Glucocerebrosidase Inhibitors: qHTS Assay for Human alpha-Galactosidase at pH 4.5 (AID 992); note: 0% is about no effect
# Details: purified enzyme, fluorogenic substrate; series mostly up to 76.9 µM; activity change, negative = inhibition: at the top concentration
# In short: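 Enzyme at 2 nM final was combined with compound (0.7 nM to 77 uM) and 80 uM 4-methylumbelliferyl alpha-D-galactopyranoside in 50 mM citric acid, 0.005% Tween-20, pH 4.5. After 20 min at room temperature, fluorescence was read (Ex 365/Em 440 nm); AC50 came from Hill fits.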
# Chain of Alpha-galactosidase A (Homo sapiens) (P06280 whole entry, looked up): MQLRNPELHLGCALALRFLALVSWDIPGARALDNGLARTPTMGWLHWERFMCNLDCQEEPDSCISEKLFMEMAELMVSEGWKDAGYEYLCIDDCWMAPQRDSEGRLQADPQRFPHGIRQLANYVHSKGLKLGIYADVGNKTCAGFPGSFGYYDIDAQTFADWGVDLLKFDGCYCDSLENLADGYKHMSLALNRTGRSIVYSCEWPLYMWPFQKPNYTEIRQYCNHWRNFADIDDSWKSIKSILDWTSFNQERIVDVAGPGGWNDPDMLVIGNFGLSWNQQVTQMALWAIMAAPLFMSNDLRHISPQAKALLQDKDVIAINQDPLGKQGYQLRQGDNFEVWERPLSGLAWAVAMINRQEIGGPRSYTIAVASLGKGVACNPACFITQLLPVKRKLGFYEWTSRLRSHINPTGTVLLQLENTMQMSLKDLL
row,SMILES,"activity change, negative = inhibition"
1,Cc1ccc(OC[C@H](O)[C@H](C)NC(C)C)c2c1CCC2,-4.75% (inactive)
2,CN[C@H]1CC[C@@H](c2ccc(Cl)c(Cl)c2)c2ccccc21,-3.58% (inactive)
3,NCCCC(=O)O,-1.77% (inactive)

# Tested on: not listed separately
# Assay: Cell Viability - LYMP1-002 - Assay at 24 hr (AID 993); note: % is set by controls: 0 for no effect and ±100 for the full control effect
# Details: LYMP1-002 lymphoblastoid cells viability; series mostly up to 92.2 µM; activity change, negative = cytotoxicity: at the top concentration
# In short: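 Human lymphoblastoid LYMP1-002 cells, 2500/well in complete medium, were treated with compounds for 24 h at 37 C; intracellular ATP was read by CellTiter-Glo luminescence. AC50 values came from Hill-equation fits of qHTS concentration-response data.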
row,SMILES,"activity change, negative = cytotoxicity"
1,O=C(O)CC(O)(CC(=O)O)C(=O)O,0.852% (inactive)
2,C=Cc1ccccc1,-1.34% (inactive)
3,CN(C)Cc1ccccc1,6.88% (inactive)
4,CCCCCCCCCC(=O)O,-0.468% (inactive)
5,COC(C)=O,0.295% (inactive)

# Tested on: not listed separately
# Assay: Cell Viability - LYMP1-002 - Assay at 40 hr (AID 994);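 note: 0% = DMSO only and full inhibition = 92 µM tetraoctylammonium bromide; nearly all actives have a fitted effect of over 60% in size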
# Details: LYMP1-002 lymphoblastoid cell viability; series mostly up to 92.2 µM; viability change, negative = cytotoxic: at the top concentration
# In short: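 Human lymphoblastoid cells, 2500/well in complete medium, were preincubated 5 hr at 37 C, then exposed to compounds for 40 hr at 37 C. Intracellular ATP was read by CellTiter-Glo luminescence after 30 min at room temperature; AC50 from Hill-equation fits.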
row,SMILES,"viability change, negative = cytotoxic"
1,O=C(O)CC(O)(CC(=O)O)C(=O)O,-8.61% (inactive)
2,C=Cc1ccccc1,-3.28% (inactive)
3,CN(C)Cc1ccccc1,-5.78% (inactive)
4,CCCCCCCCCC(=O)O,-5.46% (inactive)
5,COC(C)=O,-5.53% (inactive)

# Target: alpha-glucosidase (Oryza sativa, rice) (UniProt Q653V4)
# Assay: Counterscreen for Glucocerebrosidase Inhibitors: qHTS Assay for Rice alpha-Glucosidase at pH 5.0 (AID 997);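 note: 0% = full activity with enzyme and -100% = basal without enzyme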
# Details: rice alpha-glucosidase enzyme activity; series mostly up to 76.9 µM; activity change, negative = inhibition: at the top concentration
# In short: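 Rice alpha-glucosidase (4 nM final) with 400 uM 4-methylumbelliferyl-alpha-D-glucopyranoside in citrate buffer pH 5.0, 20 min at room temperature, stopped at pH 10; fluorescence 365/440 nm, compounds 0.7 nM–77 uM, AC50 from Hill fits.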
row,SMILES,"activity change, negative = inhibition"
1,Cc1ccc(OC[C@H](O)[C@H](C)NC(C)C)c2c1CCC2,-0.0395% (inactive)
2,CN[C@H]1CC[C@@H](c2ccc(Cl)c(Cl)c2)c2ccccc21,-5.51% (inactive)
3,NCCCC(=O)O,-0.957% (inactive)

# Tested on: not listed separately
# Assay: qHTS Assay for Lipid Storage Modulators (AID 1519; calls by dose curve; for activity change, negative = inhibition: % is set by controls: 0 for no effect and ±100 for the full control effect)
# Details: Drosophila S3 cells, BODIPY lipid droplet/cell ratio, laser cytometry; at 57.5 µM (top of the series); cells loaded with oleic acid
# In short: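 Cells seeded at 5,000 per well were treated with compounds over a concentration series and loaded with oleic acid (400 uM, as added). Lipid droplet fluorescence (488 nm excitation, 500-530 nm channel) was read by laser-scanning cytometry and normalized to 20 uM Triacsin C.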
row,SMILES,"activity change, negative = inhibition"
1,O=C(O)CC(O)(CC(=O)O)C(=O)O,-0.75% (inactive)
2,CCCCCCCCCCCCCCCC(=O)OC/C=C(C)/C=C/C=C(C)/C=C/C1=C(C)CCCC1(C)C,3.99% (inactive)
3,C1CNCCN1,8.66% (inactive)
4,Cc1ccc(OC[C@H](O)[C@H](C)NC(C)C)c2c1CCC2,-0.878% (inactive)
5,NCCCC(=O)O,-0.209% (inactive) and 6.45% (inactive) and 0.252% (inactive)

# Same assay, conditions: Drosophila S3 cells, BODIPY lipid droplet/cell ratio, laser cytometry; measured here: cell count channel max response; cells loaded with oleic acid
row,SMILES,max response
1,O=C(O)CC(O)(CC(=O)O)C(=O)O,14.5%
2,CCCCCCCCCCCCCCCC(=O)OC/C=C(C)/C=C/C=C(C)/C=C/C1=C(C)CCCC1(C)C,7.5%
3,C1CNCCN1,6.29%
4,Cc1ccc(OC[C@H](O)[C@H](C)NC(C)C)c2c1CCC2,5.72%
5,NCCCC(=O)O,-9.18% and 2.91% and -17.1%

# Same assay, conditions: Drosophila S3 cells, BODIPY lipid droplet/cell ratio, laser cytometry; measured here: lipid channel max response; cells loaded with oleic acid
row,SMILES,max response
1,O=C(O)CC(O)(CC(=O)O)C(=O)O,16%
2,CCCCCCCCCCCCCCCC(=O)OC/C=C(C)/C=C/C=C(C)/C=C/C1=C(C)CCCC1(C)C,14%
3,C1CNCCN1,18.5%
4,Cc1ccc(OC[C@H](O)[C@H](C)NC(C)C)c2c1CCC2,7.78%
5,NCCCC(=O)O,-6.14% and 11.3% and -29.6%

# — PubChem BioAssay (NCATS)
